Data from PubChem BioAssay (NCATS).
Records with an inconclusive call do not appear. Active and inactive are the calls of the source. Unless noted, calls follow the shape of the dose curve; as a rule, active = well fitted curve in the direction sought with a large enough effect; inconclusive = small, poorly fitted or top-dose-only effect, or another doubt; inactive = no such curve, though single readings can be large; an effect the other way counts as inactive or inconclusive.

Assays:
[1] = Validation of Assay for Modulators of Lamin A Splicing (AID 1459; active = well fitted curve in the direction sought with a large enough effect in the signal ratio; the % refers to the signal ratio;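 also: cells exposed to compound for two days before reading; ratio rise marks activators and ratio drop marks inhibitors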)
Procedure, shortened: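 Readout: ratio of GFP (500-530 nm) to RFP (575-640 nm) total object intensity by 488 nm laser-scanning cytometry after 48 hrs. Cells were HeLa S3 clones carrying lamin A-EGFP minigene plus DsRed2 viability reporter; vehicle 0.5% DMSO final.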

[2] = target: Alpha-galactosidase A (Homo sapiens) (UniProt P06280); experiment: Counterscreen for Glucocerebrosidase Inhibitors: qHTS Assay for Human alpha-Galactosidase at pH 4.5 (AID 992)
Procedure, shortened: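 Each compound is preincubated briefly with 2 nM enzyme before substrate addition (80 uM); plates then sit 20 min at ambient temperature, are quenched with 1M NaOH/1M glycine, and read fluorometrically.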

[3] = target: alpha-glucosidase (Oryza sativa, rice) (UniProt Q653V4); experiment: Counterscreen for Glucocerebrosidase Inhibitors: qHTS Assay for Rice alpha-Glucosidase at pH 5.0 (AID 997)
Procedure, shortened: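 Endpoint fluorogenic assay at pH 5.0: compounds (0.7 nM to 77 uM) titrated against 4 nM rice enzyme and 400 uM 4-MU-alpha-glucoside for 20 min at room temperature; NaOH/glycine stop, read ex 365/em 440 nm, Hill-fitted AC50.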

Sequence of Alpha-galactosidase A (Homo sapiens) (P06280 whole entry, looked up): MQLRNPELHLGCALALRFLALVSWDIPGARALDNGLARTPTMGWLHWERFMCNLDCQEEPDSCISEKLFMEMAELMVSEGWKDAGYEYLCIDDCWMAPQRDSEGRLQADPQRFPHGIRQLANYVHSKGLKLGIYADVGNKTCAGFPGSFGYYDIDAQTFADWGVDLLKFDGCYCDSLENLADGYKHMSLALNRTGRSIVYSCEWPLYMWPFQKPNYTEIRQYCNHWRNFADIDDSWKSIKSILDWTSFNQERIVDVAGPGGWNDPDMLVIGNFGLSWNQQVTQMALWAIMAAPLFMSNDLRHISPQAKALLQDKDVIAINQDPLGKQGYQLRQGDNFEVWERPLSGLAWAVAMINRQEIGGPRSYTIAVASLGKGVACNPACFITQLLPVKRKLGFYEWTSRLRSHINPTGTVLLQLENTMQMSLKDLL

| SMILES | outcome [1] | outcome [2] | outcome [3] |
| --- | --- | --- | --- |
| O=C(O)[C@@H]1C[C@H](C(=O)O)N1 | inactive | – | – |
| O=C(Nc1ccccc1)c1cc([N+](=O)[O-])ccc1Cl | inactive | inactive | inactive |
| COC(=O)c1c(C)[nH]c(C)c1C(=O)c1ccccc1Cc1ccccc1 | inactive | inactive | inactive |
| NCCCCCCCCCCN | inactive | inactive | inactive |
| Fc1ccc(C(OCCCc2cnc[nH]2)c2ccc(F)cc2)cc1 | inactive | inactive | inactive |
| Cn1c(=O)c2[nH]c(-c3ccccc3)nc2n(C)c1=O | inactive | inactive | inactive |
| c1ccc(-c2ccccn2)nc1 | inactive | inactive | inactive |
| COc1cccc(C(=O)NCCN2CCN(c3ccc(Cl)cc3)CC2)c1 | inactive | inactive | inactive |
| N.N.O=C(O)C1(C(=O)O)CCC1.[Pt] | inactive | inactive | inactive |
| CCCCN1CCC(n2c(=O)[nH]c3ccccc32)CC1 | inactive | inactive | inactive |
| CN(C)C(N)=NCCC[C@H](N)C(=O)O | inactive | inactive | inactive |
| O=C(O)[C@@H]1C[C@@H](C(=O)O)N1 | inactive | inactive | inactive |
| O=C(O)c1cc(=O)c2c(Cl)cc(Cl)cc2[nH]1 | inactive | inactive | inactive |
| O=c1[nH]c2cc(C(F)(F)F)ccc2n1-c1cc(C(F)(F)F)ccc1O | inactive | inactive | inactive |
| CN1CCc2cc(NC(=O)Nc3cccnc3)ccc21 | inactive | inactive | inactive |
| COc1ccc(/C=C/C(=O)Nc2ccccc2C(=O)O)cc1OC | inactive | inactive | inactive |
| CN(C)c1nc(N)c(C(=O)N=C(N)N)nc1Cl | inactive | inactive | inactive |
| CC1(C)CCC=[N+]1[O-] | inactive | inactive | inactive |
| N=C(N)SCCc1ccc(CCSC(=N)N)cc1 | inactive | inactive | inactive |
| C[N+](C)(CCCCCC[N+](C)(C)CCCN1C(=O)c2cccc3cccc(c23)C1=O)CCCN1C(=O)c2cccc3cccc(c23)C1=O | inactive | inactive | inactive |
| O=C(O)CC[C@@H](C(=O)O)N1C(=O)c2ccccc2C1=O | inactive | inactive | inactive |
| N#C/C(=C\c1ccc(O)c(O)c1)C(=O)NCc1ccccc1 | inactive | inactive | inactive |
| NC(=O)C(=O)O | inactive | inactive | inactive |
| NC(N)=NC(=O)c1nc(Cl)c(N2CCCCCC2)nc1N | inactive | inactive | inactive |
| N#C/C(=C\c1ccc(O)c(O)c1)C(=O)NCCCc1ccccc1 | inactive | inactive | inactive |
| NCCNC(=O)c1ncsc1-c1cccc(F)c1 | inactive | inactive | inactive |
| C[C@@H](NC(=O)/C(C#N)=C/c1ccc(O)c(O)c1)c1ccccc1 | inactive | inactive | inactive |
| CC(=O)SCC[N+](C)(C)C | inactive | inactive | inactive |
